Measurements taken from PubChem BioAssay (EPA / NIEHS).
Inconclusive results are not listed. Calls of active or inactive are those of the source. How the source made its calls, unless noted: active means hit-call score of the fitted dose curve at least 0.9, where 1 is the maximum; inconclusive means response in the unintended direction; inactive means score below 0.9.

Columns and labels:
[1] = TOX21_p53_BLA_p2_viability: Viability Assessment in the Tox21 HCT-116 p53 Agonism Beta-lactamase Assay, Phase 2 (AID 2283591);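 further: compound exposure lasted 16 h at 37 °C; actives lower the ATP signal meaning cytotoxicity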
Procedure, shortened: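 HCT-116 p53-bla cells (4000/well) rested 5 h at 37C, then received compounds in DMSO (217-fold dilution) for 16 h at 37C, 5% CO2. After the CCF4 read, CellTiter-Glo was added; ATP luminescence was read after 30 min at room temperature.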

[2] = biological target: Cellular tumor antigen p53 (Homo sapiens) (UniProt P04637); assay: TOX21_p53_BLA_p2_ratio: Tox21 HCT-116 p53 Agonism Beta-lactamase Assay, Ratio, Phase 2 (AID 2283592)
Sequence of Cellular tumor antigen p53 (Homo sapiens) (P04637 whole entry, looked up): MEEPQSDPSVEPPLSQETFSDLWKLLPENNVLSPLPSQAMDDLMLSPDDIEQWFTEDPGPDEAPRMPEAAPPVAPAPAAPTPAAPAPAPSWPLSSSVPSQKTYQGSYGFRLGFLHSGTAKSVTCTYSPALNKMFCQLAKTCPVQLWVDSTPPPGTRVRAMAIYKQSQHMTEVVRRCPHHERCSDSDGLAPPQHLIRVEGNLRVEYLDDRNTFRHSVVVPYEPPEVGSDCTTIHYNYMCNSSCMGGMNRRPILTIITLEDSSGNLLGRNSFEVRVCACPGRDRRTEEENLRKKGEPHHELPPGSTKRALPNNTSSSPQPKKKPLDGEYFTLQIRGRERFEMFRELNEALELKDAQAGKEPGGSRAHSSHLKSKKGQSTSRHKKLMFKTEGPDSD
Procedure, shortened: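 HCT-116 cells with p53-responsive beta-lactamase reporter, 4000 cells/well, preincubated 5 h, then compound in DMSO (217-fold dilution) for 16 h at 37C. CCF4-AM substrate 2 h at room temperature; 460/530 nm emission ratio fitted upward versus DMSO.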

[3] = TOX21_p53_BLA_p3_viability: Viability Assessment in the Tox21 HCT-116 p53 Agonism Beta-lactamase Assay, Phase 3 (AID 2283593);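 further: cells exposed to compound for 16 h before reading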
Procedure, shortened: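 HCT-116 cells (4000/well) rested 5 h at 37C, then got DMSO compounds by pin tool (217-fold dilution) for 16 h at 37C, 5% CO2. After the bla read, CellTiter-Glo was added and luminescence read at 30 min, room temperature.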

[4] = biological target: Cellular tumor antigen p53 (Homo sapiens) (UniProt P04637); assay: TOX21_p53_BLA_p3_ratio: Tox21 HCT-116 p53 Agonism Beta-lactamase Assay, Ratio, Phase 3 (AID 2283596)
Procedure, shortened: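 HCT116 p53-bla cells (4000/well) given compound in DMSO (217-fold dilution) after 5 h, incubated 16 h at 37C. CCF4-AM substrate 2 h at room temperature; 460/530 nm emission ratio, gain fitted against DMSO.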

[5] = TOX21_p53_BLA_p4_viability: Viability Assessment in the Tox21 HCT-116 p53 Agonism Beta-lactamase Assay, Phase 4 (AID 2283597);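 further: hits lower the luminescence signal meaning cytotoxicity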
Procedure, shortened: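 HCT-116 p53-bla cells, 4000/well, dosed after 5 h attachment and incubated 16 h at 37 °C, 5% CO2. Viability from CellTiter-Glo ATP luminescence after 30 min at room temperature, taken after the beta-lactamase read; loss of signal indicates cytotoxicity.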

[6] = biological target: Cellular tumor antigen p53 (Homo sapiens) (UniProt P04637); assay: TOX21_p53_BLA_p5_ratio: Tox21 HCT-116 p53 Agonism Beta-lactamase Assay, Ratio, Phase 5 (AID 2283599)
Procedure, shortened: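 HCT-116 cells carrying a p53-inducible beta-lactamase reporter were seeded at 4000 cells/well and dosed after 5 h with compound in DMSO (217-fold dilution). After 16 h at 37C, CCF4-AM substrate was added for 2 h, and the 460/530 nm emission ratio was scored as gain-of-signal versus DMSO.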

[7] = TOX21_p53_BLA_p5_viability: Viability Assessment in the Tox21 HCT-116 p53 Agonism Beta-lactamase Assay, Phase 5 (AID 2283600)
Procedure, shortened: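 HCT-116 p53 beta-lactamase reporter cells, 4000/well, were exposed to compound (pin transfer, 217-fold dilution) for 16 hours at 37C. Cellular ATP was read by CellTiter-Glo luminescence after 30 min at room temperature.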

[8] = biological target: Cellular tumor antigen p53 (Homo sapiens) (UniProt P04637); assay: TOX21_p53_BLA_p4_ratio: Tox21 HCT-116 p53 Agonism Beta-lactamase Assay, Ratio, Phase 4 (AID 2283601)
Procedure, shortened: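 HCT116 cells carrying an inducible beta-lactamase reporter were plated at 4000 cells/well, rested 5 h, then exposed to compounds in DMSO (217-fold dilution) for 16 h at 37C. CCF4-AM substrate was loaded 2 h at room temperature; 460/530 nm emission ratio scored gain-of-signal versus DMSO.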

[9] = system: Brachyury (BRA) Protein Expression, Deisenroth Lab, TBXT (gene 6862); assay: CCTE_Deisenroth_DEVTOX-GLR_legacy_Bra: (Legacy) CCTE's DevTox GLR-Endo Assay Evaluation of Brachyury (BRA) Protein Expression, Deisenroth Lab (AID 2284329; active means hit-call score of the fitted dose curve at least 0.9, where 1 is the maximum; inactive means score below 0.9)
Procedure, shortened: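 RUES2-GLR human pluripotent cells differentiated 48 h with two 24-h-interval chemical exposures (1 nM - 200 uM, 10 points); fixed, nuclear-stained, imaged. Bra+ cell percentage (intensity 5x BMAD above pluripotent control median) fitted relative to 0.2% DMSO.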

[10] = CCTE_Deisenroth_DEVTOX-GLR_legacy_CellCount: (Legacy) Viability Assessment in CCTE's DevTox GLR-Endo Assay, Deisenroth Lab (AID 2284331; active means hit-call score of the fitted dose curve at least 0.9, where 1 is the maximum; inactive means score below 0.9); settings: actives raise or lower the signal
Procedure, shortened: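 Nuclei count by fluorescence high-content imaging (5 fields/well) after 48 h differentiation of RUES2-GLR cells. Two exposures, 24 h apart; 1 nM - 200 uM series; n=4. Bidirectional fit vs DMSO.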

[11] = system: SRY-box transcription factor 17 (SOX17) Protein Expression, Deisenroth Lab, SOX17 (gene 64321); assay: CCTE_Deisenroth_DEVTOX-GLR_legacy_Sox17: (Legacy) CCTE's DevTox GLR-Endo Assay Evaluation of SRY-box transcription factor 17 (SOX17) Protein Expression, Deisenroth Lab (AID 2284341; active means hit-call score of the fitted dose curve at least 0.9, where 1 is the maximum; inactive means score below 0.9); settings: actives raise or lower the signal
Procedure, shortened: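 RUES2-GLR human pluripotent cells, seeded 24 h, then differentiated 48 h in defined media with two chemical exposures 24 h apart (1 nM - 200 uM, 10 points). Sox17+ fraction from high-content fluorescence imaging; bidirectional fit versus 0.2% DMSO.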

[12] = system: SRY-box transcription factor 2 (SOX2) Protein Expression, Deisenroth Lab, SOX2 (gene 6657); assay: CCTE_Deisenroth_DEVTOX-GLR_legacy_Sox2: (Legacy) CCTE's DevTox GLR-Endo Assay Evaluation of SRY-box transcription factor 2 (SOX2) Protein Expression, Deisenroth Lab (AID 2284346; active means hit-call score of the fitted dose curve at least 0.9, where 1 is the maximum; inactive means score below 0.9)
Procedure, shortened: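 RUES2-GLR human pluripotent cells seeded 24 h, then differentiated 48 h in defined media with two chemical doses 24 h apart (10-point, 1 nM–200 uM). Fixed, nuclear-stained, imaged; % Sox2+ cells (>5x BMAD over endoderm control median), DMSO-subtracted, fitted upward.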

[13] = system: SRY-box transcription factor 2 (SOX2) Protein Expression, Deisenroth Lab, SOX2 (gene 6657); assay: CCTE_Deisenroth_DEVTOX-GLR_Endo_SOX2: CCTE's DevTox GLR-Endo Assay Evaluation of SRY-box transcription factor 2 (SOX2) Protein Expression, Deisenroth Lab (AID 2284412)
Procedure, shortened: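 RUES2-GLR human pluripotent cells were seeded 24 h, then differentiated 48 h with two chemical exposures 24 h apart. Cells were fixed, nuclei stained and imaged by high-content microscopy. Endpoint is %SOX2+ cells over cell count, minus 0.2% DMSO control; 10-point series 1 nM–200 uM.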

[14] = system: SRY-box transcription factor 17 (SOX17) Protein Expression, Deisenroth Lab, SOX17 (gene 64321); assay: CCTE_Deisenroth_DEVTOX-GLR_Endo_SOX17: CCTE's DevTox GLR-Endo Assay Evaluation of SRY-box transcription factor 17 (SOX17) Protein Expression, Deisenroth Lab (AID 2284413; active means hit-call score of the fitted dose curve at least 0.9, where 1 is the maximum; inactive means score below 0.9)
Procedure, shortened: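 Endpoint: % change in SOX17+ fraction (SOX17+ cells / cell count) vs 0.2% DMSO solvent control. RUES2-GLR reporter cells, 48 h endoderm differentiation, two doses at 24 h intervals, high-content fluorescence imaging, 5 fields/well.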

[15] = CCTE_Deisenroth_DEVTOX-GLR_Endo_CellCount: Viability Assessment in CCTE's DevTox GLR-Endo Assay, Deisenroth Lab (AID 2284420; active means hit-call score of the fitted dose curve at least 0.9, where 1 is the maximum; inactive means score below 0.9)
Procedure, shortened: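 RUES2-GLR pluripotent cells seeded 24 h, then differentiated 48 h in defined media with two chemical exposures 24 h apart. Nuclei counted by high-content imaging; 10-point 1 nM–200 uM series; percent change versus 0.2% DMSO.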

[16] = system: SRY-box transcription factor 17 (SOX17) Protein Expression, Deisenroth Lab, SOX17 (gene 64321); assay: CCTE_Deisenroth_DEVTOX-GLR_Pluri_SOX17: CCTE's DevTox GLR-Pluri Assay Evaluation of SRY-box transcription factor 17 (SOX17) Protein Expression, Deisenroth Lab (AID 2284427)
Procedure, shortened: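 RUES2-GLR pluripotent cells were induced toward endoderm over 48 h and received two compound doses 24 h apart, in a 10-point series from 1 nM to 200 uM. The percentage of SOX17+ cells among total cells was measured by high-content imaging and reported minus the 0.2% DMSO control.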

[17] = system: Brachyury (BRA) Protein Expression, Deisenroth Lab, TBXT (gene 6862); assay: CCTE_Deisenroth_DEVTOX-GLR_Pluri_BRA: CCTE's DevTox GLR-Pluri Assay Evaluation of Brachyury (BRA) Protein Expression, Deisenroth Lab (AID 2284429)
Procedure, shortened: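 Human pluripotent RUES2-GLR cells, seeded 24 h, were differentiated 48 h in defined media with two chemical doses at 24-h intervals (10-point, 1 nM - 200 uM). Readout: percent BRA+ cells by fluorescent reporter imaging, minus 0.2% DMSO control.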

[18] = CCTE_Deisenroth_DEVTOX-GLR_Pluri_CellCount: Viability Assessment in CCTE's DevTox GLR-Pluri Assay Evaluation of Total Cell Counts, Deisenroth Lab (AID 2284430; active means hit-call score of the fitted dose curve at least 0.9, where 1 is the maximum; inactive means score below 0.9)
Procedure, shortened: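 RUES2-GLR human pluripotent cells, seeded 24 h, then differentiated 48 h with two chemical exposures 24 h apart; 10-point series 1 nM - 200 uM. Fixed, nuclear-stained, imaged (5 fields/well); nuclei count as % change vs 0.2% DMSO.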

[19] = biological target: Thyroid hormone receptor alpha (Rattus norvegicus) + Thyroid hormone receptor beta (Rattus norvegicus) (UniProt P18113+P63059); assay: TOX21_TR_LUC_GH3_Antagonist_Followup: Tox21 GH3 Thyroid Hormone Receptor Antagonism Luciferase Follow-Up Assay (AID 2283942)
Procedure, shortened: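 Rat pituitary GH3 cells with a TRα/TRβ-driven luciferase reporter, 5 h attachment, then 15 concentrations (92 uM to 5nM final) plus 1.0 nM T3 agonist, 24 h at 37C/5% CO2. ONE-Glo luminescence; signal change fitted against DMSO baseline.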

[20] = biological target: THRB (gene 7068) (UniProt P10828); assay: TOX21_TRB_BLA_Antagonist_Followup_ratio: Tox21 Thyroid Hormone Receptor beta Antagonism Beta-lactamase (BLA) Follow-Up Assay, Ratio (AID 2283958)
Sequence of THRB (gene 7068) (P10828 whole entry, looked up, the tested form may be a part): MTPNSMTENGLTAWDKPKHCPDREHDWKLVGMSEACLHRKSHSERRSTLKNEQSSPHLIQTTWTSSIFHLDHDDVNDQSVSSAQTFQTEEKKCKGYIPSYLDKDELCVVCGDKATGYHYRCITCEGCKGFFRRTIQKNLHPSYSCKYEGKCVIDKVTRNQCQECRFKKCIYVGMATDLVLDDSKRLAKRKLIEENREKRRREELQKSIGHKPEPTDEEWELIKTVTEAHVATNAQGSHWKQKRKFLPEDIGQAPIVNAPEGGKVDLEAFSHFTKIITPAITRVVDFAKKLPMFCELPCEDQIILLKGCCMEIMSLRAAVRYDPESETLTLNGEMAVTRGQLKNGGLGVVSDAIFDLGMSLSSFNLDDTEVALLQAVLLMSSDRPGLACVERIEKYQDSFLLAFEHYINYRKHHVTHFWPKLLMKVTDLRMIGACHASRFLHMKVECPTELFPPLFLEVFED
Procedure, shortened: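 HEK293T cells with a GAL4-TRb LBD fusion and UAS-bla reporter, 3,000 cells/well in phenol red-free DMEM with 2% charcoal-stripped FBS. Exposed 18 h at 37C to 11 concentrations in triplicate; CCF4 460:530 nm ratio after 2 h, DMSO-referenced.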

[21] = TOX21_TRB_BLA_Antagonist_Followup_viability: Viability Assessment in the Tox21 Thyroid Hormone Receptor beta Antagonism Beta-lactamase (BLA) Follow-Up Assay (AID 2283961)
Procedure, shortened: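 HEK293T cells with GAL4-human TRβ LBD and UAS-bla reporter, 3,000 cells/well in 2% charcoal-stripped FBS medium; 11-point concentrations in triplicate, 18 h at 37C. Viability from ATP by CellTiter-Glo luminescence, 30 min RT, same plates.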

[22] = biological target: THRB (gene 7068) (UniProt P10828); assay: TOX21_TRB_COA_Antagonist_Followup_ratio: Tox21 Thyroid Hormone Receptor beta Antagonism through Coactivator Recruitment Follow-Up Assay, Ratio (AID 2283967)
Procedure, shortened: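 Cell-free TR-FRET coactivator recruitment with GST-tagged TRβ LBD (5.0 nM) and fluorescein-labeled SRC-2 peptide (200 nM) detected by terbium anti-GST antibody (2 nM). The 520:495 nm emission ratio was normalized to DMSO (0%) and T3 (100%).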

[23] = biological target: Retinoic acid receptor RXR-alpha (Homo sapiens) (UniProt P19793); assay: TOX21_TR_RXR_BLA_Antagonist_Followup_ratio: Tox21 Thyroid Hormone Receptor beta Retinoid X Receptor alpha (RXRa) Antagonism Beta-lactamase (BLA) Follow-Up Assay, Ratio (AID 2283972)
Sequence of Retinoic acid receptor RXR-alpha (Homo sapiens) (P19793 whole entry, looked up): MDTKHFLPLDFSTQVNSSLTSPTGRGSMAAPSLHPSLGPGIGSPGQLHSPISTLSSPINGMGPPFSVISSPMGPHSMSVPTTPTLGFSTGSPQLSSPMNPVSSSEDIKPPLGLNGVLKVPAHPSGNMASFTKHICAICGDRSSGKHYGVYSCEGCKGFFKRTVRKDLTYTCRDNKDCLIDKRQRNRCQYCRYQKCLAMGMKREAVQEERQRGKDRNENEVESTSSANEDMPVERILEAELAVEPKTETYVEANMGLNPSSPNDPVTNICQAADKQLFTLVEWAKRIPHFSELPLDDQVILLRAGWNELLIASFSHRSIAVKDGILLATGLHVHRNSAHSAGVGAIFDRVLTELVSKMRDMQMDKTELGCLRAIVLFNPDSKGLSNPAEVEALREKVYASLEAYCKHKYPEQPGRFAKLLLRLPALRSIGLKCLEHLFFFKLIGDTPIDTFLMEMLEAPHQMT
Procedure, shortened: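 RXRa-UAS-bla HEK293T cells, 2,500/well in phenol red-free DMEM with 2% charcoal-stripped FBS, 5 h attachment, then compounds (11 concentrations, triplicate) for 16 h at 37C; FRET-B/GCCF4-AM substrate 2 h RT; 460:530 nm ratio, loss of signal vs DMSO.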

[24] = TOX21_TR_RXR_BLA_Antagonist_Followup_viability: Viability Assessment in the Tox21 Thyroid Hormone Receptor beta Retinoid X Receptor alpha (RXRa) Antagonism Beta-lactamase (BLA) Follow-Up Assay (AID 2283979)
Procedure, shortened: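 RXRa-UAS-bla HEK293T cells seeded 2,500/well in phenol red-free DMEM with 2% charcoal-stripped FBS, attached 5 h, then exposed to compounds at 11 concentrations in triplicate for 16 h at 37C/5% CO2. Viability read by CellTiter-Glo ATP luminescence; bidirectional fit versus DMSO.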

Measured: AC50

COc1cc2ncnc(Nc3ccc(F)c(Cl)c3)c2cc1OCCCN1CCOCC1
inactive: [1] | [2] | [3] | [4] | [6] | [7] | [8] | [16] | [17] | [18]
active: [5] 40.7 µM | [9] 8.42 µM | [10] 6.58 µM | [11] 5.74 µM | [12] 5.86 µM | [13] 10.9 µM | [14] 5.78 µM | [15] 6.57 µM

O=C1C(=O)c2ncccc2-c2cccnc21
inactive: [1] | [3] | [7] | [19] | [20] | [22] | [23] | [24]
active: [2] 1.01 µM | [4] 1.08 µM | [5] 5.12 µM | [6] 0.599 µM | [8] 0.96 µM | [21] 5.41 µM

Cc1nc2sccn2c(=O)c1CCN1CCC(=C(c2ccc(F)cc2)c2ccc(F)cc2)CC1
inactive: [4] | [6] | [7] | [8] | [16]
active: [1] 37.8 µM | [2] 36.5 µM | [3] 8.52 µM | [5] 23 µM | [10] 9.28 µM | [11] 11 µM | [12] 8.41 µM | [13] 20.4 µM | [14] 11 µM | [15] 9.15 µM | [17] 24.1 µM | [18] 9.92 µM
